Experimental data from PubChem BioAssay (NCI).
Compounds without any hit were thinned out: in the full panel of roughly 83,000, 20% have a hit.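 In brief: 96-well plates, 48 h treatment, single concentration, percent growth endpoint.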 Values without a mark were called inactive. Calls of active or inactive are those of the source. Rule for the calls: active = growth percent below 10; inactive = the rest.

Experiments:
Assay in all cases: NCI-60 one-dose screen, 48 h (100 = growth as untreated, 0 = no growth, -100 = all killed)
Conditions in all cases: 10 µM unless noted
T-47D breast = system: T-47D breast
BT-549 breast = system: BT-549 breast
MDA-MB-435 melanoma = system: MDA-MB-435 melanoma
SW-620 colon = system: SW-620 colon
MCF7 breast = system: MCF7 breast
HCT-116 colon = system: HCT-116 colon
HCC-2998 colon = system: HCC-2998 colon
KM12 colon = system: KM12 colon

| Structure (SMILES) | growth (T-47D breast) | growth (BT-549 breast) | growth (MDA-MB-435 melanoma) | growth (SW-620 colon) | growth (MCF7 breast) | growth (HCT-116 colon) | growth (HCC-2998 colon) | growth (KM12 colon) |
| --- | --- | --- | --- | --- | --- | --- | --- | --- |
| O=CN/N=C/c1ccc(Cl)c([N+](=O)[O-])c1 | 25.3% | 42.6% | 18.9% | 17.6% | 6.05% (active) | 16.2% | 27.2% | 7.24% (active) |
| COc1ccc(-c2cn3ccnc3c(-c3ccc4ncn(C5CCCCC5)c4c3)n2)cc1 | -8.6% (active) | 31.1% | -18.6% (active) | 22.2% | 19.8% | 8.72% (active) | 37.4% | 16.8% |
| COc1cc(NC(=O)CSc2nc3ccc(Cl)cc3c(=O)n2-c2ccc(F)cc2)cc(OC)c1OC | 72.6% | 95.9% | 90.8% | 95.4% | 87.5% | 79.4% | 105% | 85.2% |
| Cc1ccc(OCCn2ccc(=O)n(CCOc3ccc(Cl)cc3C(=O)c3cc(C)cc(C)c3)c2=O)cc1 | 39.5% | 55.1% | -3.9% (active) | 29.7% | 22.4% | 34.5% | 64.5% | 36.9% |
| COc1ccc(-c2nc(SCC(C)C)nc(Nc3ccc([N+](=O)[O-])cc3)c2C#N)cc1 | 92.6% | 104% | 101% | 84.8% | 90.2% | 60.1% | 107% | 99.9% |
| O=C(CCC(=O)N(CCO)CCO)N(CCO)CCO | 98.5% | 93.5% | 109% | 106% | 94.6% | 95.7% | 110% | 99.8% |
| CC1C(=O)CCCC1=O | 96.1% | 104% | 105% | 113% | 95.8% | 113% | 109% | 113% |
| O=C(/C=C\c1ccc(NCc2ccc(C(=O)O)cc2)cc1)CCl | -22.8% (active) | 64.3% | 89.5% | 3.72% (active) | 24% | -15.3% (active) | 97.5% | 98.2% |
| CC(=O)c1ccc2c(c1)c1ccccc1n2C | 103% | 96.1% | 99.3% | 113% | 86.4% | 96.7% | 100% | 97.9% |
| CSc1nc(N)n2nccc2n1 | 102% | 99.6% | 98.3% | 97.9% | 96% | 99.2% | 100% | 114% |
| CCOC(=O)c1c(C)oc2ncnc(Nc3ccc(NC(=O)Nc4cccc(Cl)c4)cc3)c12 | 1.99% (active) | 61.6% | 65.8% | 88.7% | 43.3% | 50.8% | 105% | 61% |
| O=C(N/N=C/c1cc(Cl)ccc1O)C(=O)N/N=C/c1cc(Cl)ccc1O | 73.5% | 86.9% | 67.8% | 61.3% | 61.3% | 60.2% | 59.5% | 59.1% |
| Cc1c(C(N)=O)sc2c1c(=O)n(Cc1ccccc1)c1nnc(S(C)(=O)=O)n21 | 89.4% | 78.9% | 81.7% | 94.3% | 73.3% | 79.6% | 103% | 109% |
| Nc1ccc(N=Nc2ccccc2)c2cc(S(=O)(=O)O)ccc12 | 97% | 114% | 108% | 106% | 86.5% | 104% | 103% | 103% |
| COc1ccc(/C=C2\CCCC3=C2N=C2SC=NN2C3c2ccc(OC)c(OC)c2)cc1OC (stereo not drawn) | 52.5% | 38.5% | 18.2% | 29.7% | 22.6% | 8.93% (active) | 57.1% | 28.2% |
| Nc1ncn([C@@H]2O[C@H](CO)[C@@H](O)C2(F)F)c(=O)n1 | 76.2% | 53.6% | 53% | 51.2% | 20.7% | 29.8% | 60.4% | 61.2% |

| Structure (SMILES) | growth (T-47D breast) | growth (BT-549 breast) | growth (MDA-MB-435 melanoma) | growth (SW-620 colon) | growth (MCF7 breast) | growth (HCT-116 colon) | growth (HCC-2998 colon) | growth (KM12 colon) |
| --- | --- | --- | --- | --- | --- | --- | --- | --- |
| N=c1c2c(=O)n3c(nc2nc2sc4ccc(Cl)cc4n12)-c1ccccc1Sc1ccccc1-3 | 1.99% (active) | 1.57% (active) | 0.844% (active) | 26.1% | 6.98% (active) | 7.35% (active) | 6.95% (active) | 22.6% |
| CCCCCCC(=O)C(C)C | 110% | 102% | 103% | 106% | 102% | 101% | 105% | 103% |
| COc1ccc(/C=C/C(=O)/C=C/c2cc3ccccc3[nH]c2=O)cc1 | 57.1% | 64.9% | 13.6% | 36.4% | 14.5% | -30.8% (active) | 96.7% | 27.6% |
| COC(=O)C(C)[C@H]1CC[C@@H]2[C@]1(C)CC=C1[C@]23C=C[C@]2(C[C@@H](OC(C)=O)CC[C@]12C)C(C(=O)OC)C3C(=O)OC (stereo partly drawn) | 78.2% | 101% | 95.1% | 102% | 83.9% | 63.7% | 91.4% | 92.5% |
| C[C@H]1C[C@@H](n2cnc3c(N)nccc32)[C@H](O)[C@@H]1O | 102% | 93.7% | 113% | 87.2% | 90.1% | 86.8% | 101% | 80.8% |
| NNC(=S)N1N=C(c2cc3ccccc3o2)CC1c1c[nH]c2ccccc12 (stereo not drawn) | 40.3% | 32.2% | 57.8% | 43.8% | 20.7% | 23.8% | 52% | 37.4% |
| O=C(NC1CCN(Cc2ccccc2)CC1)c1cc(-c2cccnc2)nc2ccc(Cl)cc12 | 45% | 75.5% | 75% | 27% | 70.9% | 57.6% | 64.9% | 39.2% |
| COC(=O)[C@H](Cc1cn(C)cn1)NC(=O)[C@H](Cc1c[nH]c2ccccc12)NC(=O)Nc1cc(C(F)(F)F)cc(C(F)(F)F)c1 | -72.2% [100 µM] (active) | -88.6% [100 µM] (active) | -88.5% [100 µM] (active) | -38.1% [100 µM] (active) | -58.6% [100 µM] (active) | -89.1% [100 µM] (active) | -96.8% [100 µM] (active) | -86.6% [100 µM] (active) |
| CCCC(C)c1cc(Cc2cc(Cl)cc(Cl)c2O)c(O)c(Cc2cc(Cl)cc(Cl)c2O)c1 (stereo not drawn) | 6.27% (active) | -14.9% (active) | 7.24% (active) | 12.9% | 4.88% (active) | 4.58% (active) | 8.08% (active) | 9.12% (active) |
| COC(=O)[C@H](Cc1cn(C)cn1)NC(=O)[C@@H](NC(=O)Nc1cc(C(F)(F)F)cc(C(F)(F)F)c1)C(C)(C)C | -63.9% [100 µM] (active) | -90.4% [100 µM] (active) | -89.3% [100 µM] (active) | -46.4% [100 µM] (active) | -59.2% [100 µM] (active) | -91.5% [100 µM] (active) | -94.2% [100 µM] (active) | -88.7% [100 µM] (active) |
| COc1cc([C@@H]2c3cc4c(cc3[C@H](O)[C@H]3COC[C@@H]23)OCO4)cc(OC)c1OC | 83.7% | 90.6% | -12.4% (active) | 54.4% | 30.9% | 66.7% | 85.5% | 49.5% |
| CCn1cc(C(=O)O)c(=O)c2cc(F)c(N3CCN(S(=O)(=O)c4ccc(Cl)cc4)CC3)cc21 | 41.1% | 12.6% | 25.1% | 24% | 14.3% | 4.8% (active) | 24.5% | 4.3% (active) |
| CCCCN(CCCC)CCCNc1c2c(nc3ccc(Cl)cc13)CCCC2 | 95.7% | 108% | 103% | 82.3% | 89.6% | 57.6% | 82.8% | 99.7% |
| O=S(=O)(O)c1ccc2c(c1)Sc1cc(S(=O)(=O)O)ccc1O2 | 110% | 127% | 92.6% | 104% | 106% | 106% | 102% | 108% |
| CC(=O)N(N=O)c1ccc([N+](=O)[O-])cc1Cl | 29.2% | 71.7% | 66.7% | 71.6% | 52.2% | 44.9% | 76.6% | 69% |
